Source: PubChem (National Center for Advancing Translational Sciences (NCATS))
KB-V1 MDR tox: KB-V1 MDR subline cytotoxicity; Potency, µM (doses to about 46.1 µM), hits mostly cytotoxic; AID 1347076; 400,000 compounds, 3.4% hits; KB-V1 MDR cells viability, CellTiter-Glo, 72 h; also: % is scaled to controls: 0 for no effect and ±100 for the full control effect; nearly all actives have a fitted effect of over 60% in size
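Cells of the MDR subline KB-V1 are plated, dosed with compound at multiple concentrations, and incubated 72 h at 37 degrees C; CellTiter-Glo is then added and luminescence read after 10 min.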
HT1080 IDH1KD tx: HT-1080 IDH1 knockdown cell toxicity (counter line); Potency, µM (highest dose often 46.1 µM), without a hit: at the highest dose activity, negative = toxicity, usual class: cytotoxic; HT-1080 IDH1 knockdown viability, ATP luminescence, 48 h; 360,000 compounds, 2% hits;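 also: 0% = DMSO wells and -100% = cell-free medium wells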
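Viability of IDH1-knockdown HT-1080 fibrosarcoma cells was assessed by CellTiter-Glo after 48 h at 37 °C with titrated compound; concentration-effect curves were classified by fit quality and response size.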
MCF10A rerep: induces DNA re-replication in MCF 10a normal breast cells. MCF 10A DNA re-replication, Hoechst nuclear intensity, 48 h. 350,000 compounds, 2.9% hits. Potency, µM (highest dose often 46.1 µM), inactives show at the highest dose activity, positive = re-replication, usual class: activators; also: % of control where 0% means no effect; nearly all actives have a fitted effect of over 50% in size
HT1080-NT tox: kills 2HG-producing HT-1080-NT fibrosarcoma cells. HT-1080-NT fibrosarcoma viability, CellTiter-Glo ATP luminescence, 48 h. Potency, µM (titrated, usually from 46.1 µM), without a hit: at the top dose activity, negative = less viability, hits mostly cytotoxic. 360,000 compounds, 1.6% hits;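 also: NT is the 2HG producing partner of a matched IDH1 knockdown line; 0% = DMSO-treated cells and -100% = media-only wells without cells; nearly all actives have a fitted effect of over 55% in size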
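HT-1080-NT fibrosarcoma cells (2HG-overproducing), 750 cells/well in RPMI with 5% FBS, dosed after 2 h and incubated 48 h at 37C. CellTiter-Glo luminescence normalized to DMSO and no-cell wells; concentration-response curves fitted and classed.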
SW480 rereplic: DNA re-replication induction in SW480 cells; 340,000 compounds, 1.8% hits; Potency, µM (highest dose often 46.1 µM), inactives show top-dose re-replication activation, most hits filed as activators; SW480 DNA re-replication, Hoechst DNA content imaging, 48 h; also: % of control where 0% means no effect; nearly all actives have a fitted effect of over 55% in size
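Image-based read-out: total Hoechst fluorescence of nuclei (405 nm excitation, 500-530 nm emission), with hits raising the fraction of high-intensity nuclei. SW480 colon cells incubated 48 hr with compounds at 37 C.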
KB-3-1 cytotox: kills parental KB-3-1 adenocarcinoma cells; 400,000 compounds, 1.4% hits; Potency, µM (doses to about 46.1 µM), most hits filed as cytotoxic; KB-3-1 viability, CellTiter-Glo ATP luminescence, 72 h; also: % is scaled to controls: 0 for no effect and ±100 for the full control effect; nearly all actives have a fitted effect of over 60% in size
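Screening of KB-3-1 cells (DMEM, 10% FBS, phenol-red free) ran from lowest to highest compound concentration; after 72 h at 37 °C viability was read luminescently and curves fitted.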
Starred values were filed as active, the others as inactive; i = inactive; u = inconclusive; x = no result shown; [ ] = another dose, or the depositor's remark. In the library only some 8% were active in any assay of this set; here they are far more common. Calls follow the shape of the dose curve; as a rule, active = well fitted curve in the direction sought with a large enough effect; inconclusive = small, poorly fitted or top-dose-only effect, or another doubt; inactive = no such curve, though single readings can be large; an effect the other way counts as inactive or inconclusive. Potency is read from the fitted curve at half-maximal effect.

SMILES | KB-V1 MDR tox | HT1080 IDH1KD tx | MCF10A rerep | HT1080-NT tox | SW480 rereplic | KB-3-1 cytotox
CC(NC(=O)C(C)N1CCN(S(=O)(=O)c2ccccc2)CC1)c1ccccc1 (stereo unspecified) | 15µM* | 6% | 0% | -5% | 1% | i
COc1c2ccoc2c(OC(C)=O)c2oc(C)cc(=O)c12 | i | -10% | u | -7% | u | i
CN(C)S(=O)(=O)c1ccc(Cl)c(NC(=O)CN2CCCCCC2)c1 | u | 3% | -10% | 4% | -1% | i
CCOc1ccccc1NC(=O)C1CCCN(S(=O)(=O)c2ccc(OC)c(C)c2)C1 (stereo unspecified) | i | 11% | 3% | 5% | 2% | i
COC(=O)/C(=N/Nc1ccccc1)N1CCCc2ccccc21 | 21µM* | -14% | 16% | -1% | 15% | u
Cc1nc(NC(=S)NC(=O)c2ccccc2)sc1C(=O)N(C)C | i | 2% | -4% | -2% | -1% | i
Cc1ccc(N2C(N)=C(C#N)C(c3cccs3)C3=C2CC(C)(C)CC3=O)cc1 (stereo unspecified) | 7.3µM* | -5% | 12% | 0% | u | u
CCOC(=O)c1nnc(-c2ccccc2)nc1Oc1ccccc1Cl | i | u | u | u | 3% | i
CCOC(=O)C1C(=O)NC(c2ccccc2)=NC1c1ccc(C(C)C)cc1 (stereo unspecified) | i | -25% | 5% | -23% | 6% | i
Cc1cccc(N2CCN(C(=O)c3cc(C)oc3C)CC2C)c1 (stereo unspecified) | 15µM* | -5% | u | -13% | -12% | 18µM*
C=CCn1c(SCC(=O)Nc2nccs2)nnc1-c1cc2cccc(OC)c2o1 | 2.1µM* | u | 6% | u | 6% | i
Cc1cc(C)cc(NS(=O)(=O)c2ccc3[nH]c(=O)ccc3c2)c1 | i | u | u | u | 4% | i
COc1cc(CN2CCN(C(=O)CC(C)C)CC2)c([N+](=O)[O-])cc1OC | u | 11% | -1% | 7% | 2% | i
O=C1NC(Cc2ccc(O)cc2)c2nc3cc(F)ccc3c(=O)n2-c2cc3ccccc3cc21 (stereo unspecified) | u | 18µM* | x | 15µM* | x | 15µM*
O=C(Cn1cnc([N+](=O)[O-])n1)N/N=C/c1ccc(O)cc1O | i | 18µM* | -1% | u | 12µM* | i
COc1cccc(N2CCN(C(=S)Nc3ccccc3)CC2)c1 | i | 7% | 2% | 2% | -8%[9.22 µM] | i
Cc1ccc2nc(Cl)c3cc(C(=O)NCCCN(C)Cc4ccccc4)sc3c2c1 | i | x | x | x | x | i
CCOC(=O)N1CC=C2C(C#N)=C(N)C(C#N)(C#N)[C@H](c3cccs3)C2C1 (stereo partly specified) | 9.2µM* | u | 13% | u | 4% | i
COc1ccc(NC(=O)CC2C(=O)N(C)C(=S)N2Cc2ccco2)cc1 (stereo unspecified) | i | 3% | -4% | -3% | -1% | i
Cc1ccc2nc(C)cc(N/N=C/c3cccc(O)c3)c2c1 | i | 21µM* | 5% | u | 17% | i
c1cnc(N2CCN(Cc3c[nH]c4ccccc34)CC2)nc1 | u | u | 13% | -19% | 17% | u
O=C(NCC1COc2ccccc2O1)c1cn(Cc2ccc(F)cc2)nn1 (stereo unspecified) | i | -28% | 1% | -28% | 5% | i
CN=C1SC(CC(=O)Nc2sc(C)c(C)c2C(=O)OC)C(=O)N1C (stereo unspecified) | u | -5% | u | 8% | -3% | i
CSc1ccccc1NC(=O)CN(C)CC(=O)c1c(C)[nH]c2ccccc12 | 21µM* | 4% | 3% | -5% | -7% | i
COc1ccc(Cl)cc1NC(=O)C(C)Sc1nnc(C2CC2)n1C1CC1 (stereo unspecified) | 18µM* | -1% | 2% | -1% | -3% | i
SMILES | KB-V1 MDR tox | HT1080 IDH1KD tx | MCF10A rerep | HT1080-NT tox | SW480 rereplic | KB-3-1 cytotox
CC(c1ccccc1)N1CCC(CNC(=S)Nc2cccc(Cl)c2)C1 (stereo unspecified) | i | 18µM* | u | 18µM* | u | i
COCc1[nH]nc2c1C(c1ccc(F)cc1F)C(C#N)=C(N)O2 (stereo unspecified) | i | 1% | 1% | -2% | -1% | i
COc1ccc(OC)c(S(=O)(=O)n2cnc3ccccc32)c1 | 23µM* | -3% | u | -6% | u | u
O=C(CCN1CCCCC1)c1ccc2c(c1)OCCO2 | i | 5.6µM* | -42% | u | u | i
Cn1nnnc1Sc1ncnc2scc(-c3ccc(-c4ccccc4)cc3)c12 | u | x | 8.2µM* | x | u | 15µM*
CCOC(=O)C1=C(Nc2ccccc2)CC(C)(O)C(C(=O)OCC)C1c1ccccc1 (stereo unspecified) | u | 12% | 4% | 7% | 0% | i
Cc1cc(/C=C2\SC(=S)NC2=O)c(C)n1-c1ccc(O)cc1 | i | u | u | u | 4% | u
CCOC(=O)[C@]12CCCC=C1N(Cc1cccc3ccccc13)C(=O)[C@H](CC(=O)NCc1cccs1)C2 | 16µM* | u | x | u | x | u
Cc1c(Cc2ccc3c(c2)OCO3)sc(NC(=O)c2ccccc2)c1C(N)=O | u | u | 13µM* | u | 9% | u
CCOc1cc(/C=N/NC(N)=S)cc(Br)c1OCc1ccccc1C | i | -14% | u | -23% | 1% | i
O=C(c1ccccc1)C(CCC(CN1CCOCC1)C(=O)c1ccccc1)CN1CCOCC1 (stereo unspecified) | 5.8µM* | 8.2µM* | 4.6µM* | 10µM* | u | 5.8µM*
CCSc1ccccc1C(=O)Nc1nc2ccccc2c(=O)[nH]1 | 18µM* | u | 21% | -14% | u | i
CCCOc1ccc(C(=O)C(CN2CCCC2)c2ccccc2)cc1 (stereo unspecified) | u | 6.5µM* | 8.2µM* | 8.2µM* | u | 23µM*
CCn1c(SCC(=O)c2c(N)n(C3CC3)c(=O)[nH]c2=O)nnc1-c1ccccc1OC | i | 16% | 1% | 10% | -5% | i
CCCOc1ccc(C(=O)NNC(=S)NC(=O)c2ccccc2)cc1 | i | u | 6% | u | u | i
Fc1ccccc1NC(=S)N1CCN(C/C=C/c2ccccc2)CC1 | 16µM* | -2% | 17% | 0% | 1% | u
